{"source": "the supplement of paper PMC3342239", "note": "Counter-ions that a name gives are not always drawn."}
{"tested_on": "Saccharomyces cerevisiae", "test": "fraction of cells in G1 phase (DNA content, flow cytometry); higher = more cells with unreplicated DNA (G1 delay)", "conditions": "temperature: 30 C; YPD; JTY2953 pdr5 snq2 (sensitized); drug added to: cultures diluted from stationary phase; 6-7 h", "summary_of_the_method": "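Library drugs were added to S. cerevisiae in YPD at 30°C, with fixation after 6–7 h for sensitized JTY2953 diluted 1∶200 from overnight and given a final 20 µg/ml, 6 h for dividing JTY2953, and 4.33 h for BY4741. Ethanol-fixed cells stained with SYTOX Green were read by flow cytometry, 10,000 events each. The G1 fraction is the ratio of the Dean-Jett-Fox G1 peak area to the G1 plus G2/M areas.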"}
{"smiles": "CN1C(C(=O)Nc2ccccn2)=C(O)c2ccccc2S1(=O)=O", "note": "[Piroxicam] (60.3587 µM)", "fraction of cells in G1 phase": 0.505}
{"smiles": "Oc1ncnc2[nH]ncc12", "note": "[Allopurinol] (146.936 µM)", "fraction of cells in G1 phase": 0.483}
{"smiles": "CC1(C)S[C@@H]2[C@H](NC(=O)[C@H](N)c3ccccc3)C(=O)N2[C@H]1C(=O)O", "note": "[Ampicillin trihydrate] (57.2391 µM)", "fraction of cells in G1 phase": 0.497}
{"smiles": "c1cnc(N2CCN(Cc3ccc4c(c3)OCO4)CC2)nc1", "note": "[Piribedil HCl] (67.0359 µM)", "fraction of cells in G1 phase": 0.532}
{"smiles": "CC(N)C12CC3CC(CC(C3)C1)C2", "note": "(stereo not drawn) [Rimantadine HCl] (111.54 µM)", "fraction of cells in G1 phase": 0.484}
{"smiles": "O=C(CCNNC(=O)c1ccncc1)NCc1ccccc1", "note": "[Nialamide] (67.0359 µM)", "fraction of cells in G1 phase": 0.512}
{"smiles": "COc1cc2c(cc1OC)-c1c/c(=N\\c3c(C)cc(C)cc3C)n(C)c(=O)n1CC2", "note": "[Trequinsin HCl] (45.2489 µM)", "fraction of cells in G1 phase": 0.425}
{"smiles": "CC(C)Nc1cccnc1N1CCN(C(=O)c2cc3cc(NS(C)(=O)=O)ccc3[nH]2)CC1", "note": "[Delavirdine mesylate] (43.8048 µM)", "fraction of cells in G1 phase": 0.487}
{"smiles": "Cn1nnc2c(C(N)=O)ncn2c1=O", "note": "[Temozolomide] (103.011 µM)", "fraction of cells in G1 phase": 0.48}
{"smiles": "COc1cc2nc(N3CCN(C(=O)C4COc5ccccc5O4)CC3)nc(N)c2cc1OC", "note": "(stereo not drawn) [Doxazosin mesylate] (44.2981 µM)", "fraction of cells in G1 phase": 0.442}
{"smiles": "COc1ccc2cc(CCC(C)=O)ccc2c1", "note": "[Nabumetone] (87.6065 µM)", "fraction of cells in G1 phase": 0.535}
{"smiles": "CC1=C(C)C(=O)C(CCCCC#CCCCC#CCO)=C(C)C1=O", "note": "[Docebenone] (61.2671 µM)", "fraction of cells in G1 phase": 0.552}
{"smiles": "COc1ccc([C@@H]2Sc3ccccc3N(CCN(C)C)C(=O)[C@@H]2OC(C)=O)cc1", "note": "[Diltiazem] (44.3459 µM)", "fraction of cells in G1 phase": 0.544}
{"smiles": "CC(C)(O/N=C(\\C(=O)N[C@@H]1C(=O)N2C(C(=O)[O-])=C(C[n+]3ccccc3)CS[C@H]12)c1csc(N)n1)C(=O)O", "note": "[Ceftazidime] (36.5909 µM)", "fraction of cells in G1 phase": 0.486}
{"smiles": "C[C@]12CC[C@@H]3c4ccc(O)cc4C[C@@H](CCCCCCCCC[S+]([O-])CCCC(F)(F)C(F)(F)F)[C@H]3[C@@H]1CC[C@@H]2O", "note": "(stereo partly drawn) [Fulvestrant] (32.9606 µM)", "fraction of cells in G1 phase": 0.458}
{"smiles": "O=C(O)Cc1ccccc1Nc1c(Cl)cccc1Cl", "note": "[Diclofenac, Na] (67.5321 µM)", "fraction of cells in G1 phase": 0.473}
{"smiles": "Cc1ccc(-c2ncc(Cl)cc2-c2ccc(S(C)(=O)=O)cc2)cn1", "note": "[Etoricoxib] (55.7337 µM)", "fraction of cells in G1 phase": 0.511}
{"smiles": "CC(C)NCC(O)c1ccc2ccccc2c1", "note": "(stereo not drawn) [Pronethalol HCl] (87.2126 µM)", "fraction of cells in G1 phase": 0.502}
{"smiles": "CC(C)[C@H]1CC[C@H](C(=O)N[C@H](Cc2ccccc2)C(=O)O)CC1", "note": "[nateglinide] (63.0056 µM)", "fraction of cells in G1 phase": 0.489}
{"smiles": "CC(=O)NC[C@H]1CN(c2ccc(N3CCOCC3)c(F)c2)C(=O)O1", "note": "[Linezolid] (59.2849 µM)", "fraction of cells in G1 phase": 0.526}
{"smiles": "C[C@H]1COc2c(N3CCN(C)CC3)c(F)cc3c(=O)c(C(=O)O)cn1c23", "note": "[Levofloxacin HCl] (55.344 µM)", "fraction of cells in G1 phase": 0.471}
{"smiles": "CC(C)NCC(O)COc1ccc(CC(N)=O)cc1", "note": "(stereo not drawn) [Atenolol] (75.0911 µM)", "fraction of cells in G1 phase": 0.454}
{"smiles": "CC[C@]1(O)C[C@@H]2CN(CCc3c([nH]c4ccccc34)[C@@](C(=O)OC)(c3cc4c(cc3OC)N(C)[C@H]3[C@@](O)(C(=O)OC)[C@H](OC(C)=O)[C@]5(CC)C=CCN6CC[C@]43[C@@H]65)C2)C1", "note": "[Vinblastine sulfate] (21.9998 µM)", "fraction of cells in G1 phase": 0.495}
{"smiles": "COc1ccc2c(c1)c(CC(=O)OCC(=O)O)c(C)n2C(=O)c1ccc(Cl)cc1", "note": "[Acemetacin] (48.0961 µM)", "fraction of cells in G1 phase": 0.489}
{"smiles": "CC(C)NCC(O)c1ccc(O)c(O)c1", "note": "(racemic) [Isoproterenol HCl (rac)] (94.6687 µM)", "fraction of cells in G1 phase": 0.447}
{"smiles": "Nc1ccc(C(=O)O)c(O)c1", "note": "[4-aminosalicylic acid] (130.601 µM)", "fraction of cells in G1 phase": 0.481}
{"smiles": "O=C(Nc1cccc2c(=O)cc(-c3nnn[nH]3)oc12)c1ccc(OCCCCc2ccccc2)cc1", "note": "[Pranlukast] (41.5355 µM)", "fraction of cells in G1 phase": 0.561}
{"smiles": "Nc1ccn([C@@H]2O[C@H](CO)[C@@H](O)C2(F)F)c(=O)n1", "note": "[Gemcitabine HCl] (75.9871 µM)", "fraction of cells in G1 phase": 0.49}
{"smiles": "O=c1[nH]c(=O)n([C@H]2C[C@H](O)[C@@H](CO)O2)cc1F", "note": "[Floxuridine] (81.2358 µM)", "fraction of cells in G1 phase": 0.514}
{"smiles": "CCC1(c2ccccc2)NC(=O)N(C)C1=O", "note": "(stereo not drawn) [Mephenytoin] (91.6348 µM)", "fraction of cells in G1 phase": 0.522}
{"smiles": "C[C@@H](O)[C@H]1C(=O)N2C(C(=O)O)=C(SCCNC=N)C[C@H]12", "note": "[Imipenem] (66.8112 µM)", "fraction of cells in G1 phase": 0.486}
{"smiles": "CC1Cc2ccccc2N1NC(=O)c1ccc(Cl)c(S(N)(=O)=O)c1", "note": "(stereo not drawn) [Indapamide] (54.6685 µM)", "fraction of cells in G1 phase": 0.511}
{"smiles": "Cc1ccc(C(=O)c2cc(O)c(O)c([N+](=O)[O-])c2)cc1", "note": "[Tolcapone] (73.1937 µM)", "fraction of cells in G1 phase": 0.522}
{"smiles": "COc1cc(C(=O)OCCCN2CCCN(CCCOC(=O)c3cc(OC)c(OC)c(OC)c3)CC2)cc(OC)c1OC", "note": "[Dilazep] (33.074 µM)", "fraction of cells in G1 phase": 0.47}
{"smiles": "CN1CCN(c2c(F)cc3c(=O)c(C(=O)O)cn4c3c2SCC4)CC1", "note": "[Rufloxacin] (55.0337 µM)", "fraction of cells in G1 phase": 0.466}
{"smiles": "CN(C)CCN1C(=O)c2ccccc2N(C)c2ccccc21", "note": "[Dibenzepine HCl] (67.7077 µM)", "fraction of cells in G1 phase": 0.479}
{"smiles": "COC(=O)c1ccc(=O)c2nc3c(=CO)c(O)cc(=O)c3[nH]c12", "note": "[Lomofungin] (63.6422 µM)", "fraction of cells in G1 phase": 0.495}
{"smiles": "CCCCC[C@H](O)/C=C/[C@H]1[C@H](O)CC(=O)[C@@H]1CCCCCCC(=O)O", "note": "[Alprostadil] (56.4189 µM)", "fraction of cells in G1 phase": 0.447}
